# In the supplement of paper PMC7366291:
# Counter-ions that a name gives are not always drawn. ± gives the standard deviation or the standard deviation of the averaged measurements.
# Columns and labels:
# Settings in all cases: 25 µM; exposure: 24-48 hpf
# [1] = test system: Danio rerio Tg(wt1b:EGFP) embryo, pronephros; assay: glomerular separation, fold change vs DMSO control; higher = glomeruli further apart (abnormal)
# How it was run: (§1)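 Each feature value is a fold change relative to the mean of same-day DMSO-treated embryos. Embryos of the Tg(wt1b:EGFP) zebrafish line, dechorionated, received 25 μM compound in 0.5% DMSO from 24 to 48 hpf at 28.5°C, in HEPES-buffered E3 with 0.003% PTU. Distances and angles were computed by a Fiji macro from 16 manually set reference points on maximum projections of dorsal pronephros images, and values beyond 2 SD of the feature mean were removed.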
# [2] = test system: Danio rerio Tg(wt1b:EGFP) embryo, pronephros; assay: glomerular width (mean of left and right), fold change vs DMSO control; higher = wider glomerulus
# How it was run: as §1
# [3] = test system: Danio rerio Tg(wt1b:EGFP) embryo, pronephros; assay: fraction of imaged embryos annotated as normal kidney; higher = less nephrotoxic; extreme values may be limits of the assay
# How it was run: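 Embryos of the Tg(wt1b:EGFP) zebrafish line were dechorionated and held in 12-well plates with 25 μM compound in 0.5% DMSO and 5 mM HEPES-buffered E3 containing 0.003% PTU, from 24 to 48 hpf at 28.5°C. Larvae were then anaesthetised with tricaine, set dorsal side up in agarose-filled 96-well plates, and their pronephroi imaged by widefield fluorescence at 470 nm over 10 z-slices. Each value is the fraction of embryos per treatment placed in the normal-kidney category after manual annotation of maximum projections.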
# [4] = test system: Danio rerio Tg(wt1b:EGFP) embryo, pronephros; assay: pronephric angle neck segment to proximal convoluted tubule (mean of left and right), fold change vs DMSO control; higher = larger pronephric angle
# How it was run: as §1
Structure (SMILES),glomerular separation [1],glomerular width [2],fraction of imaged embryos annotated as normal kidney [3],pronephric angle neck segment [4]
Cc1onc(-c2c(F)cccc2Cl)c1C(=O)N[C@@H]1C(=O)N2[C@@H]1SC(C)(C)[C@@H]2C(=O)O [Flucloxacillin sodium],1.05 ± 0.33,0.989 ± 0.024,0.833,0.958 ± 0.025
OCCN1CCN(CCCN2c3ccccc3Sc3ccc(C(F)(F)F)cc32)CC1 [Fluphenazine dihydrochloride],1.03 ± 0.53,1.07 ± 0.02,0.833,0.932 ± 0.013
O=C(O)CN(CCN(CC(=O)O)CC(=O)O)CCN(CC(=O)O)CC(=O)O [Pentetic acid],1.23 ± 0.47,0.98 ± 0.017,0.917,0.9888 ± 0.0057
CCc1ccc(CCOc2ccc(CC3SC(=O)NC3=O)cc2)nc1 (stereo not drawn) [Pioglitazone],1.48 ± 0.83,1.03 ± 0.0063,0.75,1.03 ± 0.018
Fc1ccc(C(c2ccc(F)cc2)N2CCN(C/C=C/c3ccccc3)CC2)cc1 [Flunarizine dihydrochloride],1.22 ± 0.69,0.932 ± 0.0099,0.364,0.937 ± 0.017
CC[N+](CC)(CC(=O)Nc1c(C)cccc1C)Cc1ccccc1 [Denatonium benzoate],0.973 ± 0.36,0.844 ± 0.018,0.917,0.99113 ± 0.00026
Cc1c(OCC(F)(F)F)ccnc1C[S+]([O-])c1nc2ccccc2[nH]1 (stereo not drawn) [Lansoprazole],1.25 ± 0.57,0.949 ± 0.04,0.333,1.17 ± 0.034
CN(C)CCCC1(c2ccc(F)cc2)OCc2cc(C#N)ccc21 (stereo not drawn) [Citalopram Hydrobromide],1.21 ± 0.7,0.991 ± 0.035,0.667,0.956 ± 0.032
Cc1cccn2c(=O)c(-c3nnn[nH]3)cnc12 [Pemirolast potassium],1.25 ± 0.38,0.89 ± 0.062,1,0.99 ± 0.042
CC(=O)N(CC(O)CO)c1c(I)c(C(=O)NCC(O)CO)c(I)c(C(=O)NCC(O)CO)c1I (stereo not drawn) [Iohexol],1.06 ± 0.38,0.963 ± 0.072,0.75,0.962 ± 0.069
Brc1c(NC2=NCCN2)ccc2nccnc12 [Brimonidine L-Tartrate],0.614 ± 0.22,1.11 ± 0.043,1,0.993 ± 0.1
COc1cc(C(=O)N2CCOCC2)cc(OC)c1OC [Trimetozine],1.03 ± 0.47,0.984 ± 0.065,0.917,1.01 ± 0.06
CC(C)c1c(C(=O)Nc2ccccc2)c(-c2ccccc2)c(-c2ccc(F)cc2)n1CC[C@@H](O)C[C@@H](O)CC(=O)O [Atorvastatin],3.42 ± 1.4,0.691 ± 0.032,0,1.65 ± 0.047
CN1CCCN=C1/C=C/c1cccs1 [Pyrantel tartrate],0.9 ± 0.18,0.937 ± 0.024,0.917,1.074 ± 0.0072
CN(C)/N=N/c1[nH]cnc1C(N)=O [Dacarbazine],0.922 ± 0.21,0.991 ± 0.037,1,0.997 ± 0.06
COc1ccc2c3c1O[C@H]1C[C@@H](O)C=C[C@@]31CCN(C)C2 [Galanthamine hydrobromide],1.08 ± 0.38,1.04 ± 0.0055,0.917,0.964 ± 0.029
Cc1cc(=O)oc2cc(O)ccc12 [Hymecromone],0.837 ± 0.36,1 ± 0.013,0.909,0.98 ± 0.01
O=C1c2c(O)cccc2Cc2cccc(O)c21 [Anthralin],0.949 ± 0.28,0.986 ± 0.02,0.909,1.06 ± 0.014
CCN(CCCc1ccccc1)CCCc1ccccc1 [Alverine citrate salt],0.843 ± 0.21,1.02 ± 0.044,0.75,0.942 ± 0.035
"CC(C)NCC(O)c1ccc(O)c(O)c1 (single isomer, unassigned; (+)) [(+)-Isoproterenol (+)-bitartrate salt]",1.57 ± 0.7,1.03 ± 0.023,0.833,1 ± 0.015
Cc1onc(-c2ccccc2)c1-c1ccc(S(N)(=O)=O)cc1 [Valdecoxib],0.816 ± 0.3,1.13 ± 0.019,0.917,0.9437 ± 0.0089
CN(C)CCCSC(=N)N [Dimaprit dihydrochloride],0.745 ± 0.36,1.05 ± 0.052,0.75,1 ± 0.022
COc1cc2c(cc1OC)C(=O)C(CC1CCN(Cc3ccccc3)CC1)C2 (stereo not drawn) [Donepezil hydrochloride],0.812 ± 0.32,1.13 ± 0.082,0.833,0.9843 ± 0.0083
C=C(CC)C(=O)c1ccc(OCC(=O)O)c(Cl)c1Cl [Ethacrynic acid],1.05 ± 0.28,1.02 ± 0.0053,0.75,0.9182 ± 0.0012
CC(=O)SCC(Cc1ccccc1)C(=O)NCC(=O)OCc1ccccc1 (stereo not drawn) [Racecadotril],1.45 ± 0.84,0.819 ± 0.085,0.167,1.365 ± 0.013
CCn1nc(C(=O)O)c(=O)c2cc3c(cc21)OCO3 [Cinoxacin],1.07 ± 0.43,0.979 ± 0.031,0.8,1.05 ± 0.1
c1ccc(CN(CC2=NCCN2)c2ccccc2)cc1 [Antazoline hydrochloride],1.08 ± 0.41,1.04 ± 0.016,0.833,0.9446 ± 0.00065
